Measurements taken from the supplement of paper PMC10849652.
The full data set covers some 7,900 targets. This sample favours those with a hit. About 0.6% of all pairs of compound and target were hits.

Assays:
Assay in all cases: log2 fold change, soluble protein after heating vs DMSO (PISA); higher = thermal stabilisation; K562 cells, 10 uM, 30 min; active = over 0.2 and 3.5 SD of the protein, either way, in both replicates (recomputed)
[1] = compound: CC[C@@H]1C(=O)N(C)c2cnc(Nc3ccc(C(=O)NC4CCN(C)CC4)cc3OC)nc2N1C1CCCC1
Summary of the method: (§1)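 Soluble protein was defined as the supernatant after 21,000xg for 90 min. It came from K562 cells at 2×10^6 cells/mL given 10 μM compound for 30 min, heated in aliquots for 3 min across 48°C-58°C, pooled, and extracted in PBS with 0.5% NP-40 at 4°C, and was quantified by TMTpro 16plex LC-MS/MS with equalised channel sums. Thermal stability against control samples, from duplicates, is reported as log2 fold change.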

volasertib = compound: CC[C@@H]1C(=O)N(C)c2cnc(Nc3ccc(C(=O)N[C@H]4CC[C@H](N5CCN(CC6CC6)CC5)CC4)cc3OC)nc2N1C(C)C [volasertib]
Summary of the method: as §1

epoxomicin = compound: CC[C@H](C)[C@@H](C(=O)N[C@@H]([C@@H](C)O)C(=O)N[C@@H](CC(C)C)C(=O)[C@]1(CO1)C)NC(=O)[C@H]([C@@H](C)CC)N(C)C(=O)C [epoxomicin]
Summary of the method: as §1

[2] = compound: CCn1c(C(=O)N(C2CC2)C2CC2)cc2c3c(ncn3C)c(Nc3cc(C)n(C)n3)nc21
Summary of the method: as §1

[3] = compound: CCn1cc(-c2ccnc3[nH]c(-c4cccc(CN(C)C)c4)cc23)c(-c2ccc(NC(=O)N(C)C)cc2)n1
Summary of the method: as §1

[4] = compound: CN(C)CC(=O)Nc1ccc2[nH]c(=O)c3ccccc3c2c1
Summary of the method: as §1

rosiglitazone = compound: CN(CCOC1=CC=C(C=C1)C[C@H]2C(=O)NC(=O)S2)C3=CC=CC=N3 (racemic) [rosiglitazone]
Summary of the method: as §1

[5] = compound: CN1C2=C(C3=C1C(=O)N(N=C3)CC4=CC(=CC=C4)N)SC(=C2)S(=O)C
Summary of the method: as §1

[6] = compound: CN1CCC(CNc2ccc3ncc(-c4cccc(OC(F)(F)F)c4)n3n2)CC1
Summary of the method: as §1

saracatinib = compound: CN1CCN(CCOc2cc(OC3CCOCC3)c3c(Nc4c(Cl)ccc5c4OCO5)ncnc3c2)CC1 [saracatinib]
Summary of the method: as §1

sotrastaurin = compound: CN1CCN(c2nc(C3=C(c4c[nH]c5ccccc45)C(=O)NC3=O)c3ccccc3n2)CC1 [sotrastaurin]
Summary of the method: as §1

alvocidib = compound: CN1CC[C@H](c2c(O)cc(O)c3c(=O)cc(-c4ccccc4Cl)oc23)[C@H](O)C1 [alvocidib]
Summary of the method: as §1

[7] = compound: CNC(=O)C1=CC=CC=C1NC2=NC(=NC=C2Cl)NC3=C(C=C(C=C3)N4CCOCC4)OC
Summary of the method: as §1

defactinib = compound: CNC(=O)c1ccc(Nc2ncc(C(F)(F)F)c(NCc3nccnc3N(C)S(C)(=O)=O)n2)cc1 [defactinib]
Summary of the method: as §1

rucaparib = compound: CNCc1ccc(-c2[nH]c3cc(F)cc4c3c2CCNC4=O)cc1 [rucaparib]
Summary of the method: as §1

[8] = compound: CNc1nc(-c2ccc3c(N)n[nH]c3c2)cc(N2C[C@@H](C(=O)NC3CCCCC3)CC[C@H]2C)n1
Summary of the method: as §1

encorafenib = compound: COC(=O)N[C@@H](C)CNc1nccc(-c2cn(C(C)C)nc2-c2cc(Cl)cc(NS(C)(=O)=O)c2F)n1 [encorafenib]
Summary of the method: as §1

[9] = compound: COC(=O)[C@H](CCSC)NC(=O)C1=C(C=C(C=C1)NC[C@H](CS)N)C2=CC=CC=C2
Summary of the method: as §1

[10] = compound: CC[C@H](C)N1C=C(C2=C(C=C(C=C21)C3=CN=C(C=C3)N4CCNCC4)C(=O)NCC5=C(C=C(NC5=O)C)C)C
Summary of the method: as §1

Tubastatin A = compound: CN1CCc2c(c3ccccc3n2Cc2ccc(C(=O)NO)cc2)C1 [Tubastatin A]
Summary of the method: as §1

Measured: log2 fold change

CDK17 isoform 2 (UniProt Q00537)
UniProt Q00537, sequence (Q00537 whole entry, looked up): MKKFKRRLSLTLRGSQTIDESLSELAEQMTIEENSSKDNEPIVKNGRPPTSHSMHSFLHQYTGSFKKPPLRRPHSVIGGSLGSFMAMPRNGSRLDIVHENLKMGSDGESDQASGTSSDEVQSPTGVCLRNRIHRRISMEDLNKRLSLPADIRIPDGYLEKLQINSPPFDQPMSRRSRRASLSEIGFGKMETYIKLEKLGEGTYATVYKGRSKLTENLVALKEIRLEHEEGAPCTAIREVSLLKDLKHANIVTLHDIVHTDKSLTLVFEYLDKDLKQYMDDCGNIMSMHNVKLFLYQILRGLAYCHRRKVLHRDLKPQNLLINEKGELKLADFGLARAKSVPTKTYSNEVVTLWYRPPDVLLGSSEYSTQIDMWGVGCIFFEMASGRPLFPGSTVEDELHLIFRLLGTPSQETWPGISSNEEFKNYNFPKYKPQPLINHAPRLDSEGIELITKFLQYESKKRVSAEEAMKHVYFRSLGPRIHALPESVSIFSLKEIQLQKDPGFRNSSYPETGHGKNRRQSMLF
inactive: [1] -0.153 | volasertib -0.079 | epoxomicin 0.07 | [2] 0.032 | [3] -0.012 | [4] 0.046 | rosiglitazone 0.038 | [5] 0.022 | [6] 0.051 | saracatinib 0.008 | sotrastaurin -0.036 | [7] -0.017 | defactinib 0.11 | rucaparib 0.494 | [8] 0.06 | encorafenib -0.027 | [9] 0.014
active: alvocidib 0.602

CLASP2 (UniProt O75122)
UniProt O75122, sequence (O75122 whole entry, looked up): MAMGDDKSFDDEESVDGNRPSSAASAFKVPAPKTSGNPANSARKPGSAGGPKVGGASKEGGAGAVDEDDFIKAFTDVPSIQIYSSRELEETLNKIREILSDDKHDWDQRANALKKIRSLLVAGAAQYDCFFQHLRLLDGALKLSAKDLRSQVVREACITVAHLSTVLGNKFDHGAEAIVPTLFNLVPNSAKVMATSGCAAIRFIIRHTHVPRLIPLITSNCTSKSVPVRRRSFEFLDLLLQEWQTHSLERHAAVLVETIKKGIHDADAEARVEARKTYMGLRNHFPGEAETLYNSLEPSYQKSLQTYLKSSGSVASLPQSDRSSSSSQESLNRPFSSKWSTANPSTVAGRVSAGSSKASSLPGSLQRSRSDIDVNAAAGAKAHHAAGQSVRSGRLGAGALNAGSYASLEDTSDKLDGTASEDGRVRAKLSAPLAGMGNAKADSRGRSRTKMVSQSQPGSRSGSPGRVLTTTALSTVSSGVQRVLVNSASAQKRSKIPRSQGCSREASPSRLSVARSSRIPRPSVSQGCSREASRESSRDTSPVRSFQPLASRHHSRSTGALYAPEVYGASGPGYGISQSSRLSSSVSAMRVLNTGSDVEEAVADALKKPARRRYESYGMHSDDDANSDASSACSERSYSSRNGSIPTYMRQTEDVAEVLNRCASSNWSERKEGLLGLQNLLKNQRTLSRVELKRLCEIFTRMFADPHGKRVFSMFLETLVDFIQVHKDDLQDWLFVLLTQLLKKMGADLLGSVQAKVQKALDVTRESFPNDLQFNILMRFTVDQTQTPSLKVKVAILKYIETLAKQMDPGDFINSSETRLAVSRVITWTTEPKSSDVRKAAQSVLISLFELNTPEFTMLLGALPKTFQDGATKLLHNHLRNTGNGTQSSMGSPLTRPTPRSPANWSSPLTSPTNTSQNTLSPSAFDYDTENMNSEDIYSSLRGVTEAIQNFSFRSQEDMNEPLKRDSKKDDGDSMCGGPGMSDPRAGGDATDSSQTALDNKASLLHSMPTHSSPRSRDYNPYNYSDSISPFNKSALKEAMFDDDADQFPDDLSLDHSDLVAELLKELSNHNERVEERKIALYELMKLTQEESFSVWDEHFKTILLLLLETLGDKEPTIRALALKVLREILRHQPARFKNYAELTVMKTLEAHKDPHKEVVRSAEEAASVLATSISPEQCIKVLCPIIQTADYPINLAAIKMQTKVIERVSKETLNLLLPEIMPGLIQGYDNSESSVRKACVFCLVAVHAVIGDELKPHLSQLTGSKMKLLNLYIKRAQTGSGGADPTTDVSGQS
inactive: [1] -0.104 | volasertib -0.123 | [10] 0.083 | [2] -0.038 | rosiglitazone 0.166 | alvocidib -0.069 | [7] 0 | rucaparib 0 | encorafenib 0.098

CCM2 isoform 2 (UniProt Q9BSQ5)
inactive: [1] -0.207 | epoxomicin 0.102 | [2] -0.047 | [3] -0.017 | [4] -0.01 | rosiglitazone 0.032 | [5] -0.012 | [6] -0.233 | saracatinib -0.01 | sotrastaurin 0.056 | alvocidib -0.022 | Tubastatin A 0.073 | [7] -0.061 | defactinib -0.107 | rucaparib 0.03 | [8] 0.087 | encorafenib 0.118 | [9] -0.033
active: volasertib -0.412

CFAP47 (UniProt Q6ZTR5)
inactive: [1] 0.063 | volasertib 0.065 | epoxomicin -0.006 | [4] -0.248 | rosiglitazone 0.108 | [5] 0.23 | saracatinib 0.001 | defactinib -0.063 | rucaparib -0.062 | [8] -0.142 | encorafenib -0.173 | [9] 0.084

CEBPZOS (UniProt A8MTT3)
UniProt A8MTT3, sequence (A8MTT3 whole entry, looked up): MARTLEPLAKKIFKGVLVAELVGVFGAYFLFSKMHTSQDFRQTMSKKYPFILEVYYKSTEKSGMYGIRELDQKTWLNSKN
inactive: [1] 0.002 | volasertib -0.035 | [10] -0.038 | [2] 0.057 | [3] 0.013 | [4] -0.001 | rosiglitazone 0.101 | [5] -0.103 | [6] -0.015 | saracatinib 0.079 | Tubastatin A -0.06 | [7] 0.039 | defactinib -0.012 | rucaparib 0.159 | [8] -0.032 | encorafenib -0.038 | [9] -0.02

CCDC57 (UniProt Q2TAC2)
UniProt Q2TAC2, sequence (Q2TAC2 whole entry, looked up): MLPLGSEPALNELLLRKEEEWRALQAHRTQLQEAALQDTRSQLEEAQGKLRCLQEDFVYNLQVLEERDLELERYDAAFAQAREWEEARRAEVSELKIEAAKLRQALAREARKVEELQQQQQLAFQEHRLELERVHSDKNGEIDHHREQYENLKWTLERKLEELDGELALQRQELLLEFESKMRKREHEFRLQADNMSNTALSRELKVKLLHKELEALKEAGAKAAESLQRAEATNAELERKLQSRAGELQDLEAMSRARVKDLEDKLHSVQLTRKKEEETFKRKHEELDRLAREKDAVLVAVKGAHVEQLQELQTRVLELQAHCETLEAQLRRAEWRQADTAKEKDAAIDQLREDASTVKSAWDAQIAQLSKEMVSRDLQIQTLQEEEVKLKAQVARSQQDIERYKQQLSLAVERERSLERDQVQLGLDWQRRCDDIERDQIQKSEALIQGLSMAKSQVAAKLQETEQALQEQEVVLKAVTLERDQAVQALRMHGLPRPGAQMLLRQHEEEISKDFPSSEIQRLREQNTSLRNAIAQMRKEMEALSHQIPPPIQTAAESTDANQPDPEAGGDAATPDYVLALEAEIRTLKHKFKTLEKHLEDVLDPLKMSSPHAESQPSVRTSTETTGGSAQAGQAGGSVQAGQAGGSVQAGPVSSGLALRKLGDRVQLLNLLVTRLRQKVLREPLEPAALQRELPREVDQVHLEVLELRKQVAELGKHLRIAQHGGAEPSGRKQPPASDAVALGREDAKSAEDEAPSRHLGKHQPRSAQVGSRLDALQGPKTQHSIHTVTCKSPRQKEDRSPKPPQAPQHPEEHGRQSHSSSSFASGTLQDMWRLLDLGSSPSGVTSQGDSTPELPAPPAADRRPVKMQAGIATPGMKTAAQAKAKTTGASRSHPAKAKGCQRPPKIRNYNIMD
inactive: [1] -0.033 | volasertib 0.012 | [10] -0.043 | epoxomicin -0.059 | [2] 0.036 | [4] -0.034 | rosiglitazone 0.018 | sotrastaurin 0.059 | alvocidib -0.055 | Tubastatin A 0.026 | [7] 0.04 | defactinib 0.02 | rucaparib -0.15 | encorafenib 0.041 | [9] 0.007

CAB39L (UniProt Q9H9S4)
UniProt Q9H9S4, sequence (Q9H9S4 whole entry, looked up): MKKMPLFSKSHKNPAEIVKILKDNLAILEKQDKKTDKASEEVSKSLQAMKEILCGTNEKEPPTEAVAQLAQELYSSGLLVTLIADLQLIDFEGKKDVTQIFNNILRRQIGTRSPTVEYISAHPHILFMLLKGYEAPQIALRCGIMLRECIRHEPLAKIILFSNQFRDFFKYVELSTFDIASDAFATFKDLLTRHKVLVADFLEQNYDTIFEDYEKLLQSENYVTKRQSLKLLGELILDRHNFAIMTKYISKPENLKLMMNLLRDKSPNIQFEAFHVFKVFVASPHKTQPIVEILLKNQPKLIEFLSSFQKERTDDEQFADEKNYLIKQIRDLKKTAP
inactive: [1] -0.134 | volasertib -0.054 | epoxomicin 0.018 | [2] 0.008 | [3] 0.161 | [4] -0.169 | rosiglitazone 0.107 | [5] -0.047 | [6] 0.072 | saracatinib 0.043 | sotrastaurin -0.213 | Tubastatin A 0.056 | [7] 0.049 | defactinib -0.09 | rucaparib 0.003 | [8] 0.015 | encorafenib -0.144 | [9] 0.043

CLN3 (UniProt Q13286)
UniProt Q13286, sequence (Q13286 whole entry, looked up): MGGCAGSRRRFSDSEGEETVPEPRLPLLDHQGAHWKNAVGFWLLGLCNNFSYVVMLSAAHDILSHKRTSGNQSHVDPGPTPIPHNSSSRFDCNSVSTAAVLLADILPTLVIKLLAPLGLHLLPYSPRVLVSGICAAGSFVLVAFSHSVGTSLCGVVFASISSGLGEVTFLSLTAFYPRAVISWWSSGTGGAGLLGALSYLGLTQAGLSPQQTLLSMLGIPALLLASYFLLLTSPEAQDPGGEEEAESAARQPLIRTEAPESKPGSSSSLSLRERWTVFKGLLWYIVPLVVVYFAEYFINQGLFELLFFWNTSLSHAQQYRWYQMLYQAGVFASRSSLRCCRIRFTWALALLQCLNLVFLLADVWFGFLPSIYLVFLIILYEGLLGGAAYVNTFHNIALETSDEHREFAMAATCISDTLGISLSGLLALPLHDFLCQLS
inactive: [1] -0.003 | volasertib 0.055 | [10] -0.038 | epoxomicin 0.09 | [2] -0.008 | [4] -0.001 | rosiglitazone -0.002 | [5] 0.074 | saracatinib 0.046 | alvocidib 0.107 | Tubastatin A 0.065 | [7] 0.004 | defactinib -0.039 | rucaparib 0.082 | [8] -0.097 | encorafenib -0.053 | [9] 0.149

CCNT2 (UniProt O60583)
UniProt O60583, sequence (O60583 whole entry, looked up): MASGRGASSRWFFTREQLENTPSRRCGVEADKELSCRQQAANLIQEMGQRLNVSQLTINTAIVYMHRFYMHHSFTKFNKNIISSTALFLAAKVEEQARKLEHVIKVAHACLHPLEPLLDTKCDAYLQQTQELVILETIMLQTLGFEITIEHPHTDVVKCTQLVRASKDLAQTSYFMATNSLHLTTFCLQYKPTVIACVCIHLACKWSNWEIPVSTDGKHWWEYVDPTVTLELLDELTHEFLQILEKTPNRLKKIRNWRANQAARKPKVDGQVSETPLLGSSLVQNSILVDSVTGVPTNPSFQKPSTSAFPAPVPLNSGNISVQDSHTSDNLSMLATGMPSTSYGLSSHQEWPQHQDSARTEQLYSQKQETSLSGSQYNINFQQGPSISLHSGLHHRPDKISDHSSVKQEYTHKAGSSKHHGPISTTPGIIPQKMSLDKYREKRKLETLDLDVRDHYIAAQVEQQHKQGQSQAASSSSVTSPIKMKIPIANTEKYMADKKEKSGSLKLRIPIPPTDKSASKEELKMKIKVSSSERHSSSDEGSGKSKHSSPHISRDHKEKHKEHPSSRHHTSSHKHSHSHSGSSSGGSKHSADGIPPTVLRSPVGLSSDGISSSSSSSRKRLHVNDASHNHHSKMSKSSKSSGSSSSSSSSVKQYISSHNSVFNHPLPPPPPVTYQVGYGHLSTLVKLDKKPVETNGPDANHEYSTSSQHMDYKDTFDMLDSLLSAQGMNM
inactive: [1] 0.035 | volasertib -0.096 | [10] 0.056 | epoxomicin 0.004 | [3] -0.084 | [5] 0.023 | [6] -0.101 | saracatinib -0.016 | sotrastaurin -0.372 | Tubastatin A 0.157 | rucaparib -0.112 | [8] 0.04 | encorafenib 0.119

CDK8 (UniProt P49336)
UniProt P49336, sequence (P49336 whole entry, looked up): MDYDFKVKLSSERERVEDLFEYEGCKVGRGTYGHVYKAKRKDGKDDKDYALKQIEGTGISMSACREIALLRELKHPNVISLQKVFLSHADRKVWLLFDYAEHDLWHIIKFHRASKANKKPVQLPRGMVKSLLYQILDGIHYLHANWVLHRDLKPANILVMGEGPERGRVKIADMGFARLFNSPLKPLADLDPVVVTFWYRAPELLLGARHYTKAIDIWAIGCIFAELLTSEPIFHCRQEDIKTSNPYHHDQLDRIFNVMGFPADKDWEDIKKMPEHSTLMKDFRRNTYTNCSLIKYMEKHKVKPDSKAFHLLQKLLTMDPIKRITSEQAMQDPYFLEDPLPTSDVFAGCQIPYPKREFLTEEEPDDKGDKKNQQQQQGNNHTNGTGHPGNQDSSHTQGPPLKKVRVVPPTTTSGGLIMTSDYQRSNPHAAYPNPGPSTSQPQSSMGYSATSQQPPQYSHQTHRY
active: alvocidib 0.66
inactive: [1] 0.096 | volasertib -0.039 | epoxomicin -0.098 | [2] 0.027 | [3] -0.236 | [4] -0.044 | rosiglitazone -0.02 | [5] -0.025 | [6] 0.356 | saracatinib -0.006 | sotrastaurin 0.074 | Tubastatin A -0.1 | [7] 0.053 | defactinib -0.059 | rucaparib 0.192 | [8] 0.018 | encorafenib -0.002 | [9] 0.064
